“And” between values parts separate entries of the source, which are not always exact repeats. Equal entries are not always repeated. About 83,000 compounds went through this panel and 20% of them were active in at least one assay; those are over-represented in the sample as a whole.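 The test compound was applied at a single concentration to cells in 96-well plates for 48 hours, and percent growth was recorded.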 The source made the active and inactive calls.
The compounds below were run on HL-60(TB) leukemia (assay: NCI-60 one-dose screen, 48 h (100 = growth as untreated, 0 = no growth, -100 = all killed)). Conditions: 10 µM.
Protocol: Growth inhibition of the HL-60(TB) human tumor cell line is measured as a screen for anti-cancer activity. Cells are grown in 96 well plates and exposed to the test compound for 48 hours. Compounds are tested at a single concentration, which is 10^-5 M for most compounds. The reported endpoint is percent growth (GI% or GIPRCNT), where numbers from 0 - 100% represent growth inhibition, and numbers from -100% - 0 represent cell death. For example, a value of 40 represents 60% growth inhibition. A value of 0 means no net growth occurred over the course of the experiment. A value of -40 indicates 40% of cells at the beginning of the experiment died by the end of the experiment. A value of -100 means all cells are dead at the end of the experiment.
NCI-60 Human Tumor Cell Lines Screen was performed using the standard one-dose NCI protocol, which is described in more detail at https://dtp.cancer.gov/discovery_development/nci-60/default.htm.
Compounds with GIPRCNT values below 10 were considered active. Activity score was based on GIPRCNT using the following formula: […]
Score is 0 for GIPRCNT values of 100 or above, 50 for GIPRCNT values of 0, and 100 for GIPRCNT values of -100.

Compound | growth
COc1cc(/C=C\[N+](=O)[O-])ccc1O | 9.29% (active) and 48.1% (inactive)
CS(=N)(=O)CCC(N)C(=O)O (stereo not given) | 127% (inactive)
CC(C)(C)OOC(=O)/C=C\C(=O)OOC(C)(C)C | 74.6% (inactive)
O=[N+]([O-])/C=C/c1ccc([N+](=O)[O-])cc1 | 17.1% (inactive) and 55.2% (inactive)
Oc1ccccc1-c1ccccc1 | 96.2% (inactive) and 103% (inactive)
NC(Cc1ccccc1)c1ccccc1 (stereo not given) | 102% (inactive) and 107% (inactive)
NNc1ccccc1 | 5.84% (active)
C/C(=C\c1ccc(Cl)c(Cl)c1)[N+](=O)[O-] | -26.5% (active) and 83.5% (inactive)
CC[C@@H](C)[C@@H]1NC(=O)C(NC(=O)C(CC(C)C)N(C)C(=O)C2CCCN2C(=O)C(C)O)C(C)OC(=O)C(Cc2ccc(OC)cc2)N(C)C(=O)C2CCCN2C(=O)C(CC(C)C)NC(=O)C(C)C(=O)C(C(C)C)OC(=O)C[C@H]1O (stereo not given in full) | -25.2% (active)
O=[N+]([O-])/C=C\c1ccc2c(c1)OCO2 | 106% (inactive)
CC(=O)Nc1c2sscc-2n(C)c1=O | -53% (active)
CC12OOC(c3ccccc31)c1c2ccc2ccccc12 (stereo not given) | -63.5% (active)
COC12c3c(C)cc(O)c4c(=O)occ(c34)C(=O)C1C13COC(=O)c4c(O)cc(C)c(c41)C(=O)C2C3OC(C)=O (stereo not given) | 100% (inactive)
COc1cc(/C=C/[N+](=O)[O-])cc(Br)c1OC | 0.838% (active)
COC1CC2C=C(C)/C=C/C=C/C(=O)NC(c3ccccc3)C/C=C/CCC(O)CC(=O)C2=C1O (stereo not given) | -5.27% (active)
CC/C(=C/c1ccc(OC)cc1OC)[N+](=O)[O-] | 15.7% (inactive)
COC12C(COC(N)=O)C3=C(C(=O)C(C)=C(N)C3=O)N1CC1C2N1C (stereo not given) | -23.2% (active)
C=NCC#N | 99.1% (inactive) and 112% (inactive)
CCOP(=O)(OCC)C(O)c1ccccc1Cl (stereo not given) | 106% (inactive)
COc1ccccc1/C=C/[N+](=O)[O-] | 6.74% (active)

Compound | growth
O=C(CCl)Nc1ccc(Cl)cc1 | 66.3% (inactive)
C[C@@H]1C[C@@H]([C@H](O)CC2CC(=O)NC(=O)C2)C(=O)[C@@H](C)C1 | -3.87% (active)
CCCCCCCC[N+]12CN3CN(CN(C3)C1)C2 | 137% (inactive)
O=C1C=Cc2ccccc2C1=O | 87.3% (inactive)
CN(C)CC1(N)C(=O)NC(=O)NC1=O | 97.5% (inactive)
CC1CCC2(OC1)OC1C(O)C3C4CCC5CC(OC6OC(CO)C(OC7OC(CO)C(O)C(OC8OCC(O)C(O)C8O)C7OC7OC(CO)C(O)C(OC8OC(CO)C(O)C(O)C8O)C7O)C(O)C6O)C(O)CC5(C)C4CCC3(C)C1C2C (stereo not given) | -17.1% (active)
CCOP(=O)(OCC)/C(C#N)=C/c1ccc(Br)cc1 | 92.1% (inactive)
O=[P+](O)c1ccccc1 | 106% (inactive)
COc1cc([N+](=O)[O-])c2ncccc2c1[N+](=O)[O-] | 65.5% (inactive)
COc1ccc(/C=C\[N+](=O)[O-])cc1OC | 44.3% (inactive) and 2.41% (active)
O=C1CCC(=O)N1SC(Cl)(Cl)Cl | 100% (inactive)
C/C1=C\[C@H](C)C[C@H](C)OC(=O)C[C@H](c2ccc(O)cc2)NC(=O)[C@@H](Cc2c(Br)[nH]c3ccccc23)N(C)C(=O)[C@H](C)NC(=O)[C@@H](C)C1 | -44% (active)
Cn1c(O)c(N=O)c(=O)n(C)c1=O | 96.6% (inactive) and 101% (inactive)
O=[N+]([O-])/C=C/c1ccc(Cl)cc1[N+](=O)[O-] | 33.9% (inactive)
COc1ccc(/C=C(\C)[N+](=O)[O-])cc1OC | -38.4% (active)
COc1cc([C@@H]2c3cc4c(c(O)c3C[C@H]3COC(=O)[C@@H]32)OCO4)cc(OC)c1OC | -33.5% (active)
O=S(=O)(F)c1ccc(Cl)cc1 | 123% (inactive)
CC/C(=C/c1ccc(OC)cc1)[N+](=O)[O-] | -1.61% (active)
NC(=O)c1cc([N+](=O)[O-])c(Cl)c([N+](=O)[O-])c1Cl | -26.9% (active)
N#CCc1ccccc1 | 105% (inactive)

From PubChem BioAssay (NCI)
